Measurements published in PubChem BioAssay (Tox21).
Calls of active or inactive are those of the source. Calls follow the shape of the full dose curve.

target: Acetylcholinesterase (Homo sapiens) (UniProt P22303); test: Acetylcholinesterase (AChE) small molecule antagonists: enzyme-based qHTS assay (AID 1347397); settings: Potency: AChE enzyme activity inhibition; outcome: AChE enzyme activity inhibition; series mostly up to 115 µM; activity change, negative = inhibition: at the top concentration; also: nearly all actives have a fitted effect of over 55% in size
Sequence (P22303 whole entry, looked up): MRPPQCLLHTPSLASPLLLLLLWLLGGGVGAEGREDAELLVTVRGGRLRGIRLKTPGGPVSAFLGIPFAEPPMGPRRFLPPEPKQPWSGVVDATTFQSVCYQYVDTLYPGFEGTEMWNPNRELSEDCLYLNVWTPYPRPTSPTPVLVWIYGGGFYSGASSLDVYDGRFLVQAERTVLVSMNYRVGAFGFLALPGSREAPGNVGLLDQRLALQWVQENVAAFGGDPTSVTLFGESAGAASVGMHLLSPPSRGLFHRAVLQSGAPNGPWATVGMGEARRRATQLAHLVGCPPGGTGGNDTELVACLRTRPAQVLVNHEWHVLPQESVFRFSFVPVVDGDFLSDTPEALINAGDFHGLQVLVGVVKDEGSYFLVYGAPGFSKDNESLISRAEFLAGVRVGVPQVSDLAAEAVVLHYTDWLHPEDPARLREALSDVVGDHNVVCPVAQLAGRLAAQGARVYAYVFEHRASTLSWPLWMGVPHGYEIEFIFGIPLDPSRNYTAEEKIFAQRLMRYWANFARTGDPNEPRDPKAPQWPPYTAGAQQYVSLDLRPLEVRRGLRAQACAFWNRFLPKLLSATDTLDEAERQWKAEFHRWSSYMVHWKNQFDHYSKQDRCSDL
Outline: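 Recombinant human AChE, dispensed at 50 mU/mL, was preincubated with Tox21 10K compounds or DMSO vehicle for 30 min at room temperature. DTNB plus acetylthiocholine was then added, and thiocholine was measured colorimetrically after a further 10 min.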
% is scaled to controls: 0 for no effect and ±100 for the full control effect.

Row | SMILES | activity change, negative = inhibition | Potency | outcome
1 | CCCCCCCCCCCCN(CCO)CCO | -1.55% (inactive) | – | –
2 | N#CSc1ccc(N)c([N+](=O)[O-])c1 | 4.76% (inactive) | – | –
3 | CCC(Cc1ccccc1)(C(=O)c1ccc(N2CCOCC2)cc1)N(C)C (stereo not drawn) | -6.59% (inactive) | – | –
4 | C[n+]1ccn(Cc2ccccc2)c1 | -12.1% (inactive) | – | –
5 | Nc1cc(C(Cl)=C(Cl)Cl)c(S(N)(=O)=O)cc1S(N)(=O)=O | -1.08% [at 53 µM] (inactive) | – | –
6 | O=C1CC2(CCCC2)CC(=O)N1CCCCN1CCN(c2ncccn2)CC1 | – | inactive | –
7 | COc1ccc2cc1Oc1ccc(cc1)C[C@H]1c3c(cc4c(c3Oc3cc5c(cc3OC)CCN(C)[C@@H]5C2)OCO4)CCN1C | -6.21% [at 53 µM] (inactive) | – | –
8 | COc1cc2c(Nc3ccc(Br)cc3F)ncnc2cc1OCC1CCN(C)CC1 | 0.27% [at 53 µM] (inactive) | – | –
9 | O=C(CCCN1CCN(c2ccccn2)CC1)c1ccc(F)cc1 | -0.54% [at 53 µM] (inactive) | – | –
10 | CN1CCN(c2cc3c(nn2)Oc2ccccc2N3C)CC1 | -13.5% [at 23.6 µM] (inactive) | – | –
11 | Cc1cc(-c2ccc(N=Nc3cc(S(=O)(=O)O)c4ccccc4c3N)c(C)c2)ccc1N=Nc1cc(S(=O)(=O)O)c2ccccc2c1N | -2.44% (inactive) | – | –
12 | S=C([S-])NCCNC(=S)[S-].[Mn+2] | -17.9% (inactive) | – | –
13 | NS(=O)(=O)c1cc2c(cc1C(F)(F)F)NCNS2(=O)=O | -7.91% [at 53 µM] (inactive) | – | –
14 | CCN(CC)CCNC(=O)c1ccc(NC(C)=O)cc1 | 1.19% [at 53 µM] (inactive) | – | –
15 | CN(C(=O)CCCOc1ccc2[nH]c(=O)ccc2c1)C1CCCCC1 | -14% [at 53 µM] (inactive) | – | –
16 | N#C/C(=C1/SC[C@@H](c2ccc(Cl)cc2Cl)S1)n1ccnc1 | -20.6% [at 53 µM] (inactive) | – | –
17 | NS(=O)(=O)c1cc2c(cc1Cl)NC(CC1CCCC1)NS2(=O)=O (stereo not drawn) | -4.28% [at 53 µM] (inactive) | – | –
18 | Clc1ccc2c(c1)CCc1cccnc1C2=C1CCNCC1 | 0% [at 53 µM] (inactive) | – | –
19 | O=C(OCC(O)CO)c1ccccc1Nc1ccnc2cc(Cl)ccc12 (stereo not drawn) | -3.16% [at 53 µM] (inactive) | – | –

Row | SMILES | activity change, negative = inhibition | Potency | outcome
20 | CN1CCC(=C2c3ccccc3CCc3sccc32)CC1 | -0.352% [at 53 µM] (inactive) | – | –
21 | CCCCN(CCCC)CCCOC(=O)c1ccc(N)cc1 | -0.97% [at 53 µM] (inactive) | – | –
22 | NC(N)=N/N=C/c1c(Cl)cccc1Cl | -0.399% [at 53 µM] (inactive) | – | –
23 | O=C1C=CC(=O)N1 | -13.3% (inactive) | – | –
24 | C[C@@H]1CCC[C@H](C)N1CCCC(O)(c1ccccc1)c1ccccn1 (stereo partly drawn) | -2.51% [at 53 µM] (inactive) | – | –
25 | COc1ccc(-n2nc(C(F)F)cc2-c2ccc(S(C)=O)cc2)cc1 (stereo not drawn) | 0.002% (inactive) | – | –
26 | O=C1CC[C@H](C(=O)N2CCCCC2)N1 | 0.189% [at 53 µM] (inactive) | – | –
27 | Nc1nc2ccccc2n1Cc1ccc(F)cc1 | -5.74% [at 53 µM] (inactive) | – | –
28 | Cc1cc(=O)oc2cc(N(C)C)ccc12 | 5.07% (inactive) | – | –
29 | CCCC[P+](C)(CCCC)CCCC | -11.7% (inactive) | – | –
30 | O=[N+]([O-])c1cccc(S(=O)(=O)NCCNS(=O)(=O)c2cccc([N+](=O)[O-])c2)c1 | -9.74% [at 53 µM] (inactive) | – | –
31 | NC(=O)C(c1ccccc1)(c1ccccc1)[C@@H]1CCN(CCc2ccc3c(c2)CCO3)C1 | -2.85% [at 53 µM] (inactive) | – | –
32 | CN1CCN2c3ccccc3Cc3ccccc3C2C1 (stereo not drawn) | 0.272% [at 53 µM] (inactive) | – | –
33 | COCCOc1cc2cc(C(=O)NC3CCN(C(C)C)CC3)n(CC(=O)Nc3ccc(Cl)cn3)c2cn1 | -7.92% (inactive) | – | –
34 | Cc1ccc(O)c([C@H](CCN(C(C)C)C(C)C)c2ccccc2)c1 | -1.96% [at 53 µM] (inactive) | – | –
35 | CO/N=C1\CN(c2nc3c(cc2F)c(=O)c(C(=O)O)cn3C2CC2)CC1CN (stereo not drawn) | – | – | inactive
36 | Oc1ccc(C(O)CNCCCCCCNCC(O)c2ccc(O)c(O)c2)cc1O (stereo not drawn) | 2.84% [at 53 µM] (inactive) | – | –
37 | Cc1nc2n(c(=O)c1CCN1CCC(c3noc4cc(F)ccc34)CC1)CCCC2 | -12.3% [at 53 µM] (inactive) | – | –
38 | C1CCC(C(CC2CCCCN2)C2CCCCC2)CC1 (stereo not drawn) | -20.1% [at 53 µM] (inactive) | – | –
